TDP43 rescue – inhibitors of TDP-43 toxicity in yeast. TDP-43 expressing yeast growth rescue, BacTiter-Glo, 24 h. 410,000 compounds, 1.8% hits. Potency, µM (doses to about 46.1 µM), for inactives: top-dose growth rescue (activation), actives largely listed as activators; further: % of control where 0% means no effect; nearly all actives have a fitted effect of over 50% in size
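Yeast cells expressing TDP-43 under galactose induction are exposed to compounds for 24 hr at 30 deg C. BacTiter-Glo luminescence measures growth, so protective compounds score as activators.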
MmCpn inh – blocks the Methanococcus maripaludis chaperonin Mm-Cpn | Potency, µM (titrated, usually from 76.9 µM), for the others: top-dose activity, negative = inhibition, most hits filed as inhibitors | 330,000 compounds, 0.031% hits | AID 504842 | purified Mm-Cpn ATPase, ADP Transcreener TR-FRET; further: on the % scale 0 is the no-effect control and ±100 the full control effect; nearly all actives have a fitted effect of over 80% in size
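Purified archaeal Mm-CPN (25nM final) preincubated 10 min at 37degC with compound, then 10uM ATP for 30 min at 37degC; ADP measured by HTRF Transcreener TR-FRET; buffer 30 mM TRIS pH 7.4, 100mM KCl, 5mM MgCl2, 1mM DTT.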
FUS yeast rescue – suppressors of FUS proteinopathy in yeast | AID 1347120 | S. cerevisiae FUS-expressing, growth rescue, OD600, 24 h | Potency, µM (highest dose often 76.6 µM), usual class: activators | 390,000 compounds, 0.24% hits;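 further: plate controls were DMSO vehicle for no effect and reference control for full effect; nearly all actives have a fitted effect of over 55% in size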
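Quantitative HTS measuring growth restoration of FUS-toxic yeast. Galactose-induced cells (OD 0.005) were exposed 24hr at 30C to compounds at several concentrations, then absorbance at 600 nm was recorded.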
ClpP mod – qHTS Assay for Activators of ClpP; 340,000 compounds, 1.9% hits; purified B. subtilis ClpP, FRET peptide cleavage, 20 min; Potency, µM (titrated, usually from 57.5 µM), without a hit: top-dose activity change, negative = active; ATP-dependent Clp protease proteolytic subunit (Bacillus subtilis (strain 168)), P80244; active means well fitted falling curve with a large enough effect; inconclusive means small, poorly fitted or top-dose-only effect; inactive means no such curve, though single readings can be large or run the other way; further: the source files actives as falling curves though it sought activators and does not explain the sign; nearly all actives have a fitted effect of over 65% in size
Target sequence (P80244 whole entry, looked up): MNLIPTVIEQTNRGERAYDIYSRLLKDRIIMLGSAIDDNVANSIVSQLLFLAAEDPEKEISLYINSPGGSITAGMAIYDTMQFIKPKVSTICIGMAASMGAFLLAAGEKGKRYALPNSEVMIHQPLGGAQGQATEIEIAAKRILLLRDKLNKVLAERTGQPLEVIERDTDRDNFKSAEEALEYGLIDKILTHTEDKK
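FRET quenching reversal measured ClpP activation: 10 microg/mL B. subtilis ClpP at pH 8 with the FRET-FV decapeptide, read at 430 nm after 320 nm excitation. The 20-min minus 0-min signal was scaled between DMSO/no-enzyme wells and ADEP (5.8 microM final).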
Abeta yeast res – compounds reversing amyloid beta toxicity in yeast; AID 1347071; 410,000 compounds, 0.063% hits; Potency, µM (top dose mostly 46.1 µM), actives largely listed as activators; yeast expressing A-beta42, growth rescue, OD600, 48 h; response scale: 0% DMSO, 100% iron-clioquinol control; further: nearly all actives have a fitted effect of over 55% in size
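Yeast growth medium received pinned compounds, then yeast cells expressing toxic A-beta were added; plates incubated at 30 C for 48 hr. Growth read as absorbance at 600 nm, normalized to DMSO and equimolar FeCl3 plus clioquinol controls.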
aSyn rescue – inhibitors of alpha-synuclein toxicity in yeast; Potency, µM (top dose mostly 46.1 µM), for inactives: top-dose growth rescue (activation), actives largely listed as activators; 370,000 compounds, 0.14% hits; AID 652106; Yeast expressing alpha-synuclein, growth rescue, BacTiter-Glo, 24 h; further: % of control where 0% means no effect; nearly all actives have a fitted effect of over 65% in size
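Rescue of yeast growth: cells expressing toxic alpha-synuclein, induced in galactose at OD600 0.02, incubated with compound 24 h at 30 C. ATP luminescence quantified growth; inhibitors of toxicity appear as activators.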
ClpP validation – inhibits B. subtilis ClpP protease, hit validation. shares compounds with ClpP mod. Potency, µM (series often up to 57.5 µM), for the others: at the highest dose activity change, negative = inhibition, usual class: inhibitors. 470 compounds, 40% hits. purified B. subtilis ClpP, FRET-FV substrate cleavage, 20 min; further: on the % scale 0 is the no-effect control and ±100 the full control effect; nearly all actives have a fitted effect of over 70% in size
The depositor's hits bear a star; i = inactive; ? = inconclusive; . = no result shown; [ ] = dose if it differs, or a comment. In the library only some 3.6% were active in any assay of this set; here they are far more common. Unless noted, the call rests on the fitted dose curve; in most records, active means well fitted curve in the direction sought with a large enough effect; inconclusive means small, poorly fitted or top-dose-only effect, or another doubt; inactive means no such curve, though single readings can be large; an effect the other way counts as inactive or inconclusive. Potency means the concentration at half of the fitted maximal effect.

SMILES	TDP43 rescue	MmCpn inh	FUS yeast rescue	ClpP mod	Abeta yeast res	aSyn rescue	ClpP validation
CCCN(CC(=O)Nc1ccccc1Br)CC(=O)Nc1ccc(F)c(F)c1F	?	-1%	i	1%	i	23%	.
O=C(c1nc2nc(-c3cccs3)cc(C(F)(F)F)n2n1)N1CCN(Cc2ccccc2)CC1	-23%	-1%	i	2.5µM*	i	-1%	24µM*
C=CCNC(=S)N1CCC2CC1c1c(Cl)cccc12 (stereo not drawn)	27%	.	i	0%	?	12%	.
CCC(=O)N1CCN(c2ccc(Cl)cc2NC(=O)c2ccc([N+](=O)[O-])o2)CC1	-10%	-3%	i	2%	i	9%	.
CC1CCN(S(=O)(=O)c2ccc(NC(=O)c3cccs3)cc2)CC1	-4%	-1%	i	127%	i	12%	-1%
N/C(Cc1ccc([N+](=O)[O-])cc1)=N\OC(=O)c1cccc(Br)c1	-93%	3%	i	2%	i	-73%	.
CCOc1ccccc1-c1nc2c([nH]1)c(=O)n(C)c(=O)n2C	?	-5%	i	3.5µM*	i	6%	22µM*
c1ccc2c(c1)NC1(CCCCC1)n1c-2nc2ccccc21	-14%	-4%	?	2.5µM*	i	-3%	14µM*
CCOC(=O)c1c(C)[nH]c(C)c1S(=O)(=O)N1CCC(C(=O)NCc2ccc(F)cc2)CC1	10%	.	i	-2%	i	.	.
O=c1cc(-c2ccco2)oc2ccc(Cl)cc12	-7%	2%	.	2.8µM*	i	-11%	?
Cc1cc(C)cc(OCCSc2nc3ccc(NC(=O)c4cccs4)cc3s2)c1	12%	.	?	0%	i	.	.
c1ccc2c(N3CCOCC3)nc(N3CCOCC3)nc2c1	4%	-1%	i	3.2µM*	i	0%	24µM*
Cc1ccc(CC(=O)N2CCN(c3cccc(C(F)(F)F)c3)CC2)cc1	?	0%	i	10µM*	i	16%	0%
COc1ccccc1CNC(=O)C1CCCN(S(=O)(=O)c2ccc3c(c2)CCCN3C(C)=O)C1 (stereo not drawn)	-4%	.	i	-7%	i	.	.
Cc1ccc(NC(=O)Cn2c(=O)n(Cc3ccc4c(c3)OCO4)c(=O)c3ccc(C(=O)NC4CCCCC4)cc32)c(C)c1	5%	.	i	-3%	i	0%	.
CCOc1ccc(-c2cn3c(n2)sc2cc(C(=O)NC4CCCc5ccccc54)ccc23)cc1 (stereo not drawn)	2%[9.22 µM]	.	i	5µM*	i	.	?
CCc1nc(Nc2ccncc2)c2oc3ccccc3c2n1	3%	-3%	.	8.9µM*	i	2%	?
O=C(CSc1nccn1Cc1ccc(Cl)cc1)Nc1ccc2c(c1)OCCO2	?	.	i	-1%	i	.	.
Cc1ccc(C)c(N2CCN(C(=O)c3cc4c(=O)n(Cc5ccco5)ccc4nc3C)CC2)c1	-10%	.	i	-30%	i	.	.
Cc1ccc2cccc(NC(=O)c3cccc4c(Br)cccc34)c2n1	-9%	.	i	-4%	i	-3%	.
Cc1cc2oc(C(=O)Nc3ccc(S(=O)(=O)N(C)Cc4ccccc4)cc3)cc(=O)c2cc1C	?	.	i	-3%	i	.	.
O=C(NCCc1ccccc1)c1ccc(Nc2nc3ccccc3n3nnnc23)cc1	8%	.	i	294%	i	.	?
O=[N+]([O-])c1ccc(Cl)c(-c2ccc(/C=N/c3c(-c4ccco4)nc4ccccn34)o2)c1	14%	-2%	i	1%	i	-10%	.
COC(=O)Nc1c(-c2ccccc2)nc2ccccn12	-1%	-3%	i	7.9µM*	i	1%	27µM*
O=C(Nc1ccccc1)c1nc[nH]c1C(=O)NCc1ccccc1	15%	0%	i	1%	i	-5%	.
SMILES	TDP43 rescue	MmCpn inh	FUS yeast rescue	ClpP mod	Abeta yeast res	aSyn rescue	ClpP validation
Cc1ccc(Cl)cc1NC(=O)CCn1c(=O)c2cccn2c2cccnc21	20%	.	i	-11%	i	.	.
Cn1cc(CN2CCN(c3ncccn3)CC2)c(-c2cccc(Cl)c2)n1	0%	2%	i	221%	i	0%	-1%
O=C(NCc1ccccc1)C(c1cccc2ccccc12)n1c(=O)c(-c2cc3ccccc3[nH]2)nc2ccccc21 (stereo not drawn)	27%	.	?	42%	?	-1%	6%
O=c1oc2ccc3ccccc3c2cc1-c1nc2ccccc2o1	-22%	.	i	2.5µM*	i	-17%	24%
O=C(Nc1ccc(OCc2ccccc2)cc1)c1ccccc1	9%	-1%	i	.	i	-5%	.
COc1ccc2sc(-c3ccccc3OC)c(-c3ccc4c(c3)OCCO4)c2c1	11%	?	i	?	i	6%	.
Cc1cc(=O)[nH]c2ccc(O)cc12	.	.	.	4%	.	.	.
Cc1nc(Sc2nnnn2C2CC2)c2c(-c3ccccc3)csc2n1	.	.	.	-2%	.	1%	.
O=C(Nc1ccccc1Cl)c1cc2c(-c3ccccc3)nn(-c3ccccc3)c2s1	14%	.	i	?	i	-1%	19µM*
CCOc1ccccc1NC(=O)c1cnc(N2CCOCC2)c2ccccc12	?	.	i	-4%	i	.	.
COc1cc2ccccc2cc1C(=O)Nc1ccc(Br)cn1	3%	0%	i	3.5µM*	i	-9%	?
COCc1cc(C)n(CC(=O)Nc2cccc(C(C)=O)c2)c(=O)c1C#N	-4%	.	i	4%	i	-5%	.
CC(C)(C)C(=O)Nc1ccc(-c2nc3ccccc3s2)cc1	9%	.	i	10µM*	i	.	-1%
O=C(NCCSc1c(-c2ccccc2)[nH]c2ccccc12)c1cc2ccccc2oc1=O	-4%	-1%	i	32%	i	13%	8%
O=C(Nc1cccc(-c2cn3ccccc3n2)c1)c1cc2ccccc2oc1=O	-1%	-4%	i	37%	i	-19%	14%
CC(=O)Nc1ccc(-c2ccnc3c2CC(C)(C(=O)Nc2cccc(C(C)=O)c2)O3)cc1 (stereo not drawn)	26%	.	i	-24%	i	-3%	.
Cc1cc2n(n1)C(c1cn(-c3ccccc3)nc1C)Nc1c(C)cccc1-2 (stereo not drawn)	?	-2%	i	8.9µM*	i	.	27µM*
c1ccc(-c2nnnc3ccccc23)cc1	18%	0%	i	0%	i	2%	.
COc1ccc(NC(=O)c2ccco2)cc1NC(=O)c1cc2ccccc2o1	?	-1%	i	80%	i	-2%	19µM*

Source: PubChem BioAssay (National Center for Advancing Translational Sciences (NCATS))
